This passage reports growth results from PubChem BioAssay (NCI).

The panel holds about 83,000 compounds, 20% with a hit somewhere; the sample as a whole holds those more often.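 For each line, cells grew in 96-well plates with the test compound present at a single concentration for 48 hours.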 Values without a mark were called inactive. Active and inactive are the calls of the source.

This assay deals with MCF7 breast. Description: NCI-60 one-dose screen, 48 h (100 = growth as untreated, 0 = no growth, -100 = all killed). The following applies: 10 µM. Here is the method:
Growth inhibition of the MCF7 human tumor cell line is measured as a screen for anti-cancer activity. Cells are grown in 96 well plates and exposed to the test compound for 48 hours. Compounds are tested at a single concentration, which is 10^-5 M for most compounds. The reported endpoint is percent growth (GI% or GIPRCNT), where numbers from 0 - 100% represent growth inhibition, and numbers from -100% - 0 represent cell death. For example, a value of 40 represents 60% growth inhibition. A value of 0 means no net growth occurred over the course of the experiment. A value of -40 indicates 40% of cells at the beginning of the experiment died by the end of the experiment. A value of -100 means all cells are dead at the end of the experiment.
NCI-60 Human Tumor Cell Lines Screen was performed using the standard one-dose NCI protocol, which is described in more detail at https://dtp.cancer.gov/discovery_development/nci-60/default.htm.
Compounds with GIPRCNT values below 10 were considered active. Activity score was based on GIPRCNT using the following formula: […]
Score is 0 for GIPRCNT values of 100 or above, 50 for GIPRCNT values of 0, and 100 for GIPRCNT values of -100.
For the compound `CCN1CCN(Cc2ccc(NC(=O)c3cccc(-n4cc(-c5ccc(NC(C)=O)nc5)nn4)c3)cc2C(F)(F)F)CC1`, the growth is 70.4%. Then `CCOC(=O)C(Cc1ccccc1)N1C(=O)/C(=C/N2N=C(c3ccc(OC)cc3)CC2c2ccc3ccccc3c2)SC1=S` (stereo not given), with 0.163% (active). Then `COC[C@@H](CC(C)C)N=C1N/C(=C\c2ccc3ncsc3c2)C(=O)N1C`, with -23.3% (active); and `N#Cc1c(NC(=O)c2ccc(C(F)(F)F)cc2)sc2c1CCC(=O)C2`, with -16.9% (active). With `O=C(Cn1cc(CSc2nnc3oc4ccccc4n23)nn1)Nc1cccc(Cl)c1`, the growth is 49%. Then `CC(=C(c1ccc(OCCCN(C)C)cc1)c1ccc(OCCCN(C)C)cc1)c1ccccc1`, with -82.2% (active); and `O=c1c2ccccc2nc(COc2ccccc2)n1/N=C/c1ccc(N2CCOCC2)cc1`, with 77.6%; and `O=C(CSc1ccc(-c2ccc(Cl)cc2)nn1)Nc1ccc(Cl)c(C(F)(F)F)c1`, with 31.5%.

With `Cc1ccc(C(=O)Nc2ccc(-n3c(C)nc4c(cnn4-c4ccccc4)c3=O)cc2)cc1`, the growth was 47.8%.

In the case of `CS(=O)(=O)Nc1ccc(-c2ccc3c(c2)ncn3-c2ccc(NC(=O)Nc3ccc(Cl)c(C(F)(F)F)c3)cc2)cc1`, the growth is -77.8% (active). Then `CC(C)Sc1nc(NC2CC2)c(C#N)c(-c2ccccc2)n1`, with 88.1%; and `CCOC(=O)C1NN(c2ccc(S(N)(=O)=O)cc2)c2nc3nc(-c4cccs4)cc(-c4cccs4)c3c(=O)n21` (stereo not given), with 74.2%. Then `CCOC(=O)C1=C(N)N(c2ccc(Cl)cc2)C2=C(C(=O)CC(C)(C)C2)C1c1ccc(N2CCOCC2)cc1` (stereo not given), with 93.2%; and `Cc1ccc(-c2cc(C(=O)N=Nc3c(O)[nH]c4ccccc34)c3ccccc3n2)cc1`, with 6.61% (active).

Take `CCCn1c(=O)c2[nH]c(-c3ccc(OCc4nc5ccc(C(F)(F)F)cc5[nH]4)cc3)nc2n(CCC)c1=O`: the growth was 28.3%. For `Cc1ccc(-c2nc3ccc(C(=O)N=Nc4c(O)[nH]c5ccc([N+](=O)[O-])cc45)cc3[nH]2)cc1` the value was 65.9%; for `O=C(CSc1nnc(-c2ccc3nc(-c4ccc(Cl)cc4)[nH]c3c2)o1)Nc1ccc(Cl)cc1`, -72.7% (active).

Consider `NC1=NC(c2ccccc2Cl)N=C(Nc2nn[nH]n2)N1` (stereo not given), for which the growth was 93.3%.

Consider `C=C(C)[C@@H]1CC[C@]2(C(=O)OC)CC[C@]3(C)[C@H](CC[C@@H]4[C@@]5(C)CC[C@H](N)C(C)(C)[C@@H]5CC[C@]43C)[C@@H]12`, for which the growth was -85.4% (active). Regarding `O=C(Nc1cccc([N+](=O)[O-])c1)Nc1cccc([N+](=O)[O-])c1`, the growth was 72.5%. For `CCCCCc1ccc(S(=O)(=O)Nc2cc(-c3csc(N(C)C(C)=O)n3)ccc2N2CCN(C)CC2)cc1` the value was 4.08% (active); for `CCCCCCCCCCCCCCCCCCCC(=O)NCCc1c[nH]c2ccc(O)cc12`, 84.9%; for `O=C(Nc1nc2ccc([N+](=O)[O-])cc2s1)Nc1cc(Cl)ccc1I`, -28.9% (active).

As for `N#Cc1ccc(NC(=O)CSc2ccc(-c3ccc(Br)cc3)nn2)cc1`, the growth is 56.2%. For `O=c1cc(-c2ccccc2)oc2cc(OCCCNCc3ccccc3)cc(O)c12` the value was -30% (active). For `O=C(CNc1nc(-c2ccccc2)cs1)Nc1ccccc1` the value was -59.7% (active). For `O=C(c1ccc(Cl)cc1)C1[C@H](c2ccc(Br)cc2)[C@@H](c2ccccc2)NC12C(=O)Nc1ccc(Cl)cc12` (stereo not given in full) the value was -39.7% (active); for `CN1CCCN(Cc2ccc(C(=O)Nc3cccc(Nc4ccc5c(O)cccc5n4)c3)cc2C(F)(F)F)CC1`, -96.5% (active); for `COc1cccc(-c2ccc(/C=N/NC(=O)c3[nH]c4ccc(Br)cc4c3-c3ccccc3)o2)c1`, 4.65% (active).

For the compound `COc1ccc2[nH]cc(/C=N/Nc3cccc(Cl)n3)c2c1`, the growth was 31.9%. Then `O=c1oc2ccccc2cc1-c1csc(N=Nc2c(O)[nH]c3ccc(Br)cc23)n1`, with 80.7%; and `O=c1oc2ccc(-c3ccc(F)cc3F)cc2c(=O)n1-c1ccc(F)c(Cl)c1`, with -17.2% (active). For `Clc1cccc(N/N=C/c2c[nH]c3ccccc23)n1`, the growth is 11.2%. For `Brc1ccc(N/N=C/c2c[nH]c3ccccc23)nc1` the value was 9.88% (active); for `CCCCSc1nc(Nc2ccc(/C(C)=N/NC(N)=S)cc2)c(C#N)c(-c2ccccc2)n1`, 30.7%. For `CN1CCN(c2ccc(C(=O)/C=C/c3cc(C(F)(F)F)ccc3Cl)cc2)CC1`, the growth is -85.3% (active). With `O=C(O)CCCCCCCCCCN1C(=O)/C(=C/c2cnc(-c3ccc(Cl)cc3)s2)SC1=S`, the growth is 27.1%. Then `O=C1Nc2ccc(Cl)cc2/C1=C/c1cccc(OCc2ccccc2)c1`, with 9.65% (active). For `N#Cc1c(NC(=O)c2ccc(C(F)(F)F)cc2)sc2c1CCC(O)=C2` the value was 9.26% (active); for `N#Cc1ccc(-c2nn(-c3ccc(C(=O)O)cc3)cc2CNc2ccc(Oc3ccccc3)cc2)cc1`, 59.8%.
